Five compounds from PubChem BioAssay can be followed below.

Active and inactive are the calls of the source.

Test [1] in a line: binders of probe aFSTL3 on microarray, primary screen, stem cell growth factor project, biochemical, small-molecule microarray, fluorescence 635/667 (AID 1064).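 Also: measures binding of the biotinylated anti-FSTL3 antibody to printed compounds.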 Particulars: higher = more signal.
Test [2] can be described thus: binders from COS7 lysate, DM2A8 probe, primary screen, torsin A project, cell lysate, small-molecule microarray, fluorescence 635/667 (AID 1065). Conditions: higher = more signal, COS7 lysate expressing mutant human TOR1A.
A short description of test [3]: binders of probe aFGF2 on microarray, primary screen, stem cell growth factor project, biochemical, small-molecule microarray, fluorescence 635/667 (AID 1067).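 Also: measures binding of biotinylated aFGF2 protein to printed compounds on slides; z-score merges feature fluorescence and signal-to-noise across triplicate slides.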 Conditions: higher = more signal.
Test [4] can be described thus: binders of probe aFGF10 on microarray, primary screen, stem cell growth factor project, biochemical, small-molecule microarray, fluorescence 635/667 (AID 1071).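 Also: score merges 667 nm spot intensity and signal to noise from triplicate slides.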 Conditions: higher = more signal.
For test [5], the target named is Neurogenic locus notch homolog protein 2 (Homo sapiens) (UniProt Q04721). As to the kind of experiment: Notch2 binders on small-molecule microarrays, primary screen, biochemical, small-molecule microarray, 635 nm fluorescence, stem cell growth factors (AID 1073). Conditions: Notch2 binding, higher = more signal.
The target in test [6] is Pro-neuregulin-1, membrane-bound isoform (Homo sapiens) (UniProt Q02297). The test can be described thus: NRG1 binders on small-molecule microarrays, primary screen, psychiatric disease protein project, biochemical, small-molecule microarray, fluorescence 635/667 (AID 1075).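 Also: score combines 667 nm spot fluorescence with signal to noise.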 Conditions: NRG1 binding, 635 nm fluorescence, higher = more signal.
Test [7] has as its system Neuregulin-1 EGF-like domain. The test can be described thus: binders of neuregulin-1 EGF-like domain, primary screen, biochemical, small-molecule microarray, 635 nm fluorescence (AID 1081).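 Also: binding of the protein to compounds printed on small-molecule microarray slides.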 Conditions: small-molecule microarray binding, higher = more signal.
Test [8] is described as follows: FRG1 promoter luciferase signal modulators, primary screen, FRG1 inhibition for FSHD, cell-based, C2C12 myotubes, firefly/Renilla luciferase, luminescence (AID 1084). Conditions: higher = more signal, called active from +8 up or from −8 down.
Test [9] is described as follows: binders of probe aFST on microarray, primary screen, stem cell growth factor project, biochemical, small-molecule microarray, fluorescence 635/667 (AID 1086).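 Also: score merges 667 nm fluorescence with signal-to-noise of each printed compound spot.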 Particulars: higher = more signal.
Test [10] is described as follows: binders of probe aHhip on microarray, primary screen, stem cell growth factor project, biochemical, small-molecule microarray, fluorescence 635/667 (AID 1087).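 Also: score merges spot fluorescence at 667nm with spot signal to noise ratio.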 Particulars: higher = more signal.
Test [11] has as its system PRMT1 (protein arginine N-methyltransferase 1). As to the kind of experiment: PRMT1 binders on small-molecule microarrays, primary screen, biochemical, small-molecule microarray, 635 nm fluorescence (AID 1088).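 Also: binding of Prmt1 protein to compounds spotted on small-molecule microarray slides.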 Particulars: small-molecule microarray binding, higher = more signal.
Test [12] is described as follows: yeast growth modulation, basal conditions, primary screen, YJM789 clinical isolate, OD600, 24 h (AID 1089).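 Also: growth of clinical yeast isolate S. cerevisiae YJM 789 seeded 1000 cells per well; test concentration not given here.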 Particulars: S. cerevisiae YJM789 growth, higher = more signal, called active from +8 up or from −8 down.
Test [13] is described as follows: fission yeast growth modulation, primary screen, strain 972, OD600, 24 h, no modulator (AID 1090).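 Also: basal condition with compound alone and no growth modifier present; test concentration not given here.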 Conditions: S. pombe 972 growth, higher = more signal, called active from +8 up or from −8 down.
The nature of test [14]: S. cerevisiae growth modulation with rapamycin, primary screen, strain BY4716, OD600, 96 h (AID 1091). Also: test concentration not given here. Particulars: higher = more signal, called active from +8 up or from −8 down.
Test [15] concerns the target Torsin-1A-interacting protein 2 (Homo sapiens) (UniProt Q8NFQ8). The test can be described thus: LULL1 binders on small-molecule microarray, primary screen, cell lysate, human LULL1 lysate, 635/667 nm fluorescence (AID 1092).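 Also: probe is lysate of COS7 cells overexpressing human LULL1; score merges per-feature 667 nm fluorescence with signal-to-noise.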 Particulars: hLULL1 lysate binding, 635 nm fluorescence, higher = more signal.
Test [16] can be described thus: E. coli growth modulation, two-sided OD650, primary screen, E. coli filamentation project, strain DRC41, 24 h (AID 1093).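 Also: MC1000 strain lacking acrAB efflux and sulA so SOS filamentation is blocked; test concentration not given here.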 Particulars: OD650, 24 h, higher = more signal, called active from +8 up or from −8 down.
The nature of test [17]: small-molecule microarray binders of probe aLefty2, primary screen, biochemical, biotinylated probe, 635/667 nm fluorescence (AID 1094).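 Also: score merges spot fluorescence near 667 nm with spot signal-to-noise ratio.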 Conditions: higher = more signal.
Test [18] has as its system Noggin (protein binding on small-molecule microarray). As to the kind of experiment: Noggin binders on small-molecule microarray, primary screen, biochemical, 635/667 nm fluorescence (AID 1095).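 Also: score merges 667 nm feature fluorescence with signal to noise over triplicate slides.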 Conditions: 635 nm fluorescence, higher = more signal.
Test [19] addresses Neurogenic locus notch homolog protein 3 (Homo sapiens) (UniProt Q9UM47). The test can be described thus: NOTCH3 binders on small-molecule microarray, primary screen, biochemical, 635/667 nm fluorescence (AID 1096). Particulars: NOTCH3 binding, 635 nm fluorescence, higher = more signal.
Test [20] in a line: small-molecule microarray binders of probe aEGFR, primary screen, biochemical, biotinylated probe, 635/667 nm fluorescence (AID 1097).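 Also: probe is a biotinylated anti-EGFR antibody binding compounds printed on slides; score combines fluorescence near 667 nm and signal to noise of each spot.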 Particulars: higher = more signal.

Sequence of Torsin-1A-interacting protein 2 (Homo sapiens) (Q8NFQ8 whole entry, looked up): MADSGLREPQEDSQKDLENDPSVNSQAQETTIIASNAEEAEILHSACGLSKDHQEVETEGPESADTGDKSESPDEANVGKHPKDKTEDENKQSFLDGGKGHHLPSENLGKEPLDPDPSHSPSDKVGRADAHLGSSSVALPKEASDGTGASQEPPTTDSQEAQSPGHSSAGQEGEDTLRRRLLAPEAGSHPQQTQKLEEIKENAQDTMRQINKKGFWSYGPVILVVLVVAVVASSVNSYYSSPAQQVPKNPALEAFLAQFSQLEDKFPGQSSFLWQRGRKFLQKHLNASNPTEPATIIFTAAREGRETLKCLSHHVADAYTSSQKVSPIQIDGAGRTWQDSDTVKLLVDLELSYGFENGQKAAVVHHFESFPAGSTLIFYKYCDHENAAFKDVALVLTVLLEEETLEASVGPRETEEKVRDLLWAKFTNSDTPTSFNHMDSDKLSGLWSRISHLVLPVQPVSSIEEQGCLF
Sequence of Neurogenic locus notch homolog protein 2 (Homo sapiens) (Q04721 whole entry, looked up, canonical isoform): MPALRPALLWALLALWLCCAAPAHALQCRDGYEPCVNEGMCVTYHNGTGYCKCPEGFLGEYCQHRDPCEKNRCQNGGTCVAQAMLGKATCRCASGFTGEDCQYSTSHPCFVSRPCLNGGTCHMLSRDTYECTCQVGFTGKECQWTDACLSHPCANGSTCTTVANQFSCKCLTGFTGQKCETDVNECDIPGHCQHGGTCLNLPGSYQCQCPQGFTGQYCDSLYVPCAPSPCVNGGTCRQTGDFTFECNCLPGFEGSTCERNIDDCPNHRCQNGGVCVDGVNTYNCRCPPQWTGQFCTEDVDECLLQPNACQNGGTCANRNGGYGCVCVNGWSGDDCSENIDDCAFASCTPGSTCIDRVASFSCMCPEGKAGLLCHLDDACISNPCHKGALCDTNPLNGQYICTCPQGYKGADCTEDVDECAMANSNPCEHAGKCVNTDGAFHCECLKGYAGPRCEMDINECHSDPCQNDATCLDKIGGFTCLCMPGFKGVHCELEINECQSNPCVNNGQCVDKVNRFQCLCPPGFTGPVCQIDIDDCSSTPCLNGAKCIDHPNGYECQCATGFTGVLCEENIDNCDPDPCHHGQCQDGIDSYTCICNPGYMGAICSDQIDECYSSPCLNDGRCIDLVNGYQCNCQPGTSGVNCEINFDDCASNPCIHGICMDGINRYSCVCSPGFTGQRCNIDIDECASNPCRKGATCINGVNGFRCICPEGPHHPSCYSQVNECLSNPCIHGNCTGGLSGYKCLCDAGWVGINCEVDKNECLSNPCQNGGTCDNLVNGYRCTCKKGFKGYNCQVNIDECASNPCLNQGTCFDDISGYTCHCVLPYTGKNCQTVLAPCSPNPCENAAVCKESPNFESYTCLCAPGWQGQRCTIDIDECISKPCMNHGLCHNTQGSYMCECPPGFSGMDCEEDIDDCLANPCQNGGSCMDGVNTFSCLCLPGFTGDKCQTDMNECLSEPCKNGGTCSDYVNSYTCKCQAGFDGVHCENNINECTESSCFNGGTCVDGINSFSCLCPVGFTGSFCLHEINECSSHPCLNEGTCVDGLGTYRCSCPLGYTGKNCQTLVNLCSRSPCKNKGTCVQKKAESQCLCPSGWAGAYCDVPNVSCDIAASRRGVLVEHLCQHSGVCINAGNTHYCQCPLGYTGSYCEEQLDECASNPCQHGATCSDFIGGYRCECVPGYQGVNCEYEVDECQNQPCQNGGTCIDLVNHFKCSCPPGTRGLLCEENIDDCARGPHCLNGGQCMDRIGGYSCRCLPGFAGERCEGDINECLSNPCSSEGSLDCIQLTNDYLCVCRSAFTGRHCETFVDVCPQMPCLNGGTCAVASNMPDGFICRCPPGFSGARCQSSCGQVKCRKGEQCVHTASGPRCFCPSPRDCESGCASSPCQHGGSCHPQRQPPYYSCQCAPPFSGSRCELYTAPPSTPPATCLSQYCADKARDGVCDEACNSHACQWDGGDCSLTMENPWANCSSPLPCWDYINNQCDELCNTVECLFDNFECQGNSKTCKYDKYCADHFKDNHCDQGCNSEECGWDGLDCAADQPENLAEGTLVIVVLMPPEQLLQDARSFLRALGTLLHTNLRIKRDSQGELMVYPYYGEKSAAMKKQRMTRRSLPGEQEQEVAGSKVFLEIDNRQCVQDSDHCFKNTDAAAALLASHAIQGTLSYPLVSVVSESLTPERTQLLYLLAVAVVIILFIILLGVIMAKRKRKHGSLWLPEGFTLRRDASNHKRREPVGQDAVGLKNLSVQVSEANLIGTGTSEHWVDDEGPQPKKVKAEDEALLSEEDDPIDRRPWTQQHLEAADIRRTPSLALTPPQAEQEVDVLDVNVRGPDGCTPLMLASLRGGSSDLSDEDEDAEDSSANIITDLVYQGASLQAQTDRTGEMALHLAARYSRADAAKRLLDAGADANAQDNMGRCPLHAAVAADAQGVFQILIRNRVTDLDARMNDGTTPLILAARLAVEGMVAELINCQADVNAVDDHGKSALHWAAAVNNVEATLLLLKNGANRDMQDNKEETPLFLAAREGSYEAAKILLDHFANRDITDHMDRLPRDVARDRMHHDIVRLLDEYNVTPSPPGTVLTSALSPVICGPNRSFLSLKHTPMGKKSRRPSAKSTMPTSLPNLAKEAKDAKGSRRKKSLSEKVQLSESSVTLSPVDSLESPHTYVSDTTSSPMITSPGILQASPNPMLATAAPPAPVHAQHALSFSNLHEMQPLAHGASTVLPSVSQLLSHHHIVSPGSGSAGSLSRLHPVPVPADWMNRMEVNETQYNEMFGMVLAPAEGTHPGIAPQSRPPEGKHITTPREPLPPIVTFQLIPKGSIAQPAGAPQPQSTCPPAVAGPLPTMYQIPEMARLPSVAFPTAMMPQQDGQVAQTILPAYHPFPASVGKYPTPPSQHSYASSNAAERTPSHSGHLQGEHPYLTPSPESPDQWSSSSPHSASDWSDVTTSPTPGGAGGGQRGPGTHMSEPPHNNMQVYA
Sequence of Pro-neuregulin-1, membrane-bound isoform (Homo sapiens) (Q02297 whole entry, looked up, the tested form may be a part, canonical isoform): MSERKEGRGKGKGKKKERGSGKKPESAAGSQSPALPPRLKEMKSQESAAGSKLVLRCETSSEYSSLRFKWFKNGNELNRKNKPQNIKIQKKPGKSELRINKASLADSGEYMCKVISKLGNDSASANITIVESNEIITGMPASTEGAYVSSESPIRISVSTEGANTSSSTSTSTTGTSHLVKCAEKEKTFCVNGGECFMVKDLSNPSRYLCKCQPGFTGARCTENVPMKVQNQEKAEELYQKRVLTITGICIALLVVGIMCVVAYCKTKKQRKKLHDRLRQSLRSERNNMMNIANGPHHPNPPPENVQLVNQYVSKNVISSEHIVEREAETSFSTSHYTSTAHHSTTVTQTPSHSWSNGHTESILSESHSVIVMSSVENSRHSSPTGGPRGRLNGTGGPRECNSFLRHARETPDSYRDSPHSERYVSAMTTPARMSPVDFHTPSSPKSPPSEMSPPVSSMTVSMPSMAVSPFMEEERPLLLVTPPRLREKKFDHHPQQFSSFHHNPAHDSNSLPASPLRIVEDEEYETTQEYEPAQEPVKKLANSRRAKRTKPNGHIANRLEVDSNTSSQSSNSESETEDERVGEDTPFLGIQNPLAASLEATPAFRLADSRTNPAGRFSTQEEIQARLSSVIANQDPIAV

With `COc1ccc([Si](C)(C)[C@H]2[C@H](CCO)O[C@@]3(C(=O)N(Cc4ccc(NC(=O)[C@H](C)O)cc4)c4ccccc43)[C@@H]2C)cc1`, the composite z-score in test [1] is -0.184; in [2], 0.485; in test [3] it was -0.0508; in [4], 0.663; in [5], 1.19; in test [6] it was 1.54. The composite z-score was 1.19 in [7]; 0.292 in test [9]; 0.0401 in test [10]; 1.58 in test [11]; 2.19 in test [15]; -0.142 in test [17]. Further, the composite z-score in test [18] is 0.862; in [19], 0.762; in test [20], 0.0337. In addition, the z-score is -4.06 (inactive) in [8]; 2.39 (inactive) in [12]; -1.36 (inactive) in test [13]; 4.78 (inactive) in test [14]; 1.38 (inactive) in test [16].

Take `COc1ccc([Si](C)(C)[C@H]2[C@H](CC(=O)N3Cc4ccccc4C[C@H]3CO)O[C@@]3(C(=O)N(C)c4ccccc43)[C@@H]2C)cc1`: the composite z-score in test [1] was 0.271; in [2], 1.09; in [3], -0.081; in test [4] it was 0.583; in test [5], 0.647; in [6], 1.65. The composite z-score is 1.36 in test [7]; 0.596 in [9]; 0.315 in test [10]; 1.53 in test [11]; 2.13 in test [15]; 0.173 in [17]. The composite z-score in [18] was 1.91; in test [19] it was 1.08; in test [20], -0.0839. In addition, the z-score is -3.34 (inactive) in test [8]; -1.52 (inactive) in [12]; -2.06 (inactive) in test [13]; -0.0615 (inactive) in test [14]; 0.456 (inactive) in [16].

Take `COC(=O)[C@@]1(Cc2ccc(F)cc2)[C@H]2c3cc(C(=O)N(C)C)n(CCc4ccc(O)c(O)c4)c3C[C@H]2CN1C(=O)c1ccccc1`: the composite z-score in test [1] is -0.0383; in test [2], -0.134; in [3], 0.187; in [4], 0.876; in [5], 1.68; in [6] it was 0.562. The composite z-score in test [7] was 1; in [9], 0.662; in test [10], -0.374; in [11], -0.0562; in test [15], 2.56; in test [17], 0.534. The composite z-score in test [18] is -0.601; in [19], 0.498; in [20], 0.253. In addition, the z-score was 0.115 (inactive) in [8]; 0.278 (inactive) in test [12]; 0.955 (inactive) in test [13]; 0.987 (inactive) in [14]; -0.365 (inactive) in test [16].

With `C[C@]1(C(=O)O)c2ccccc2C(=O)N(Cc2cc(F)cc(C(F)(F)F)c2)[C@H]1c1ccc(CO)cc1`, the composite z-score in [1] is -0.25; in test [2], -0.205; in [3], -0.0887; in test [4], 0.0859; in [5], 0.361; in test [6], 0.233. Further, the composite z-score in test [7] is 0.936; in [9], 0.436; in [10], -0.268; in test [11] it was 0.413; in test [15], 1.64; in test [17], -0.153. Besides, the composite z-score in [18] was 1.04; in test [19] it was 0.137; in test [20] it was -0.115. Also, the z-score is -0.163 (inactive) in [8]; -0.994 (inactive) in test [12]; -1.3 (inactive) in [13]; -1.9 (inactive) in [14]; 0.581 (inactive) in test [16].

Consider `CCCCC(O)C1C=CC2C(=O)N(c3ccccc3)C(=O)C2N1Nc1ccccc1` (stereo not given), for which the composite z-score in [1] is 0.436; in test [2], -0.572; in [3], -0.0414; in [4], 0.43; in [5], 1.2; in test [6], 1.62. In addition, the composite z-score in [7] was 1.12; in test [9] it was 0.545; in test [10] it was -0.137; in test [11], 0.24; in test [15], 2.93; in test [17] it was -0.0355. In addition, the composite z-score in test [18] is -0.422; in test [19], 0.452; in [20], -0.153. In addition, the z-score in test [8] is 0.0165 (inactive); in test [12], 0.102 (inactive); in [13] it was -1.32 (inactive); in test [14], 1.77 (inactive); in test [16], -0.193 (inactive).
